We go through 62 compounds from PubChem BioAssay AID1220 (Sanford-Burnham Center for Chemical Genomics, 2008).

The whole screen tested about 190,000 compounds, of which about 1,300 (0.68%) were called active. No stated cut-off is given here; in the data, active means inhibition above about 50%; inactive means the rest. The sample as a whole holds a higher share of actives than the screen did.

This assay deals with Mannose-6-phosphate isomerase (Homo sapiens) (UniProt P34949). The experiment in a line: MPI inhibition at elevated mannose 6-phosphate – biochemical, fluorescence intensity, high mannose 6-phosphate, primary screen (AID 1220). The settings on record: recombinant PMI enzyme, coupled fluorescence intensity; at 20 µM; active compounds read high.
Sequence of Mannose-6-phosphate isomerase (Homo sapiens) (P34949 whole entry, looked up): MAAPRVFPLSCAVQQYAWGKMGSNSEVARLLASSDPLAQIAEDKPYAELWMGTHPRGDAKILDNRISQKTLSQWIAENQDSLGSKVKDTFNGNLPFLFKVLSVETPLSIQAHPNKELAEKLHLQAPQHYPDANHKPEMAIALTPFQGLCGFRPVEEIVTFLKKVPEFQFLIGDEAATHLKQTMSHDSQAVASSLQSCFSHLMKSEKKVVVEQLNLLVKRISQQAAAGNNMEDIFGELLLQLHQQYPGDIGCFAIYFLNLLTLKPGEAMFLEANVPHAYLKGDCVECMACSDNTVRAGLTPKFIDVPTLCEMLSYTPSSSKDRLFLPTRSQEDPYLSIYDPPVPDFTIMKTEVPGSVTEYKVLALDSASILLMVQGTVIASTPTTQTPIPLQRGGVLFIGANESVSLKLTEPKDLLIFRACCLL
As a reminder, the inhibition is the drop in the measured response relative to a control, in per cent. With `CCN(CC)C(=O)C1=C(C)Nc2nnnn2C1c1cccnc1` (configuration not stated), the inhibition is 6.1% (inactive).

Consider `CC(C)C(=O)NC(c1ccco1)c1c(O)ccc2ccccc12` (configuration not stated), for which the inhibition was 56.9% (active).

Consider `O=C(O)C1C2CCC(O2)C1C(=O)Nc1cccc(F)c1` (configuration not stated), for which the inhibition is -3.7% (inactive).

Consider `COc1ccc(/C=N/Nc2nnc(C)n2N)cc1OC`, for which the inhibition is 67.2% (active).

For the compound `CCC(=O)c1ccc(N2CCN(C(=O)c3cccc(F)c3)CC2)c(F)c1`, the inhibition is 7.7% (inactive).

Regarding `COc1ccc(CC2(CO)CCN(Cc3cccc(OC)c3OC)CC2)cc1`, the inhibition was 6.7% (inactive).

`CC(=O)Nc1cc(Cl)ccc1OS(=O)(=O)c1ccc(C)cc1`: the inhibition was 6.5% (inactive).

Turning to `O=C(COC(=O)COc1ccccc1)Nc1ccccc1OC(F)F`, the inhibition is -0.8% (inactive).

Consider `Cc1ccc(-n2c(=S)[nH]c3sc4c(c3c2=O)CCc2ccccc2-4)cc1`, for which the inhibition is 24.1% (inactive).

As for `O=C(NC1CCCCC1)N1CCC(c2nc3ccccc3[nH]2)CC1`, the inhibition is 1.1% (inactive).

Regarding `O=C(CCCSc1nc2ccccc2s1)NC1=NCCS1`, the inhibition was 1.7% (inactive).

`O=C(O)COc1ccc(/C=N/NC(=O)C2CCCN2S(=O)(=O)c2ccc(Cl)cc2)cc1` (configuration not stated): the inhibition was -3.5% (inactive).

Take `O=C(NCCC1=CCCCC1)C(=O)NCC(c1ccco1)N1CCN(c2ccc(F)cc2)CC1` (configuration not stated): the inhibition was 2.7% (inactive).

Regarding `CSc1nsc(/C=C/Nc2ccc(C)c(C)c2)c1C#N`, the inhibition was 40.1% (inactive).

For the compound `COc1cccc(C2CC(c3ccc(C(C)C)cc3)n3nc(N)nc3N2)c1` (configuration not stated), the inhibition is 11.2% (inactive).

For `COc1ccccc1NC(=O)CN1CCC(n2c(C)nc3cc(F)ccc32)CC1`, the inhibition was -4.8% (inactive).

On to `NC(=O)c1ccc(Oc2cccc3cccnc23)c([N+](=O)[O-])c1`, for which the inhibition was 50.2% (active).

As for `Cc1c(NC(=O)C2CCCCN2S(=O)(=O)c2ccc(Cl)cc2)c(=O)n(-c2ccccc2)n1C` (configuration not stated), the inhibition is 4.8% (inactive).

Regarding `COc1cccc(C(=O)N2CCN(Cc3ccccc3[N+](=O)[O-])CC2)c1`, the inhibition is -13.8% (inactive).

Take `Cc1ccc(Nc2nc(-c3c(C)nc4ccccn34)cs2)cc1`: the inhibition was 57.1% (active).

On to `Cc1ccc(N)c2c1OCCC2=O`, for which the inhibition was 57.7% (active).

As for `Cc1ccc(S(=O)(=O)N2CCN(c3ccc([N+](=O)[O-])c4cccnc34)CC2)cc1`, the inhibition was 20.2% (inactive).

Consider `C=CCc1cccc(/C=N/NC(=O)CNc2ccccc2OC)c1O`, for which the inhibition is -20.8% (inactive).

As to `CCCCNC(=O)N(C)c1nc2ccccc2s1`, the inhibition was -3.1% (inactive).

Turning to `Oc1ccccc1CNc1cccc2cccnc12`, the inhibition was 45.3% (inactive).

For `O=C(CSc1nnc(-c2cccs2)n1-c1ccccc1)NCC1CCCO1` (configuration not stated), the inhibition is 5.8% (inactive).

With `COc1ccc(C(=O)/C=C(\C)Nc2ccc3c(c2)OCO3)cc1`, the inhibition is 33.7% (inactive).

In the case of `O=c1[nH]c2cc3c(cc2cc1CN(Cc1nnnn1CC1CCCO1)C1CCCC1)OCO3` (configuration not stated), the inhibition was -6.2% (inactive).

Turning to `Cc1ccccc1N=Nc1ccc(O)c2ncccc12`, the inhibition is 31.3% (inactive).

As to `COC(=O)/C=C1/N/C(=N\c2nc(C)cc(C)n2)N(c2cccc(C)c2)C1=O`, the inhibition was 50.4% (active).

`CN(C)C(=C(C#N)C#N)N1CCN(c2ccc(Cl)c(Cl)c2)CC1`: the inhibition is 6.1% (inactive).

As for `CCN(CC)c1cccc(OCC(=O)N(C)CCC#N)c1`, the inhibition is 53.3% (active).

For `Nc1ccccc1Nc1ccccc1`, the inhibition is -26.3% (inactive).

Turning to `O=C(O)Cc1cn(Cc2ccc(F)cc2)c2ccccc12`, the inhibition was -9.7% (inactive).

With `CN1CCC(=NOc2ccc([N+](=O)[O-])cc2)CC1`, the inhibition was -6.9% (inactive).

Turning to `Cc1nnc(SCC(=O)N2CCN(S(=O)(=O)c3ccccc3)CC2)n1Cc1ccccc1`, the inhibition was 57.8% (active).

As for `C=CCNC(=S)Nc1cccc2[nH]ncc12`, the inhibition is 52.5% (active).

In the case of `O=C(Cc1ccc(Cl)c(Cl)c1)Nc1cccc2ncccc12`, the inhibition was 8.6% (inactive).

For the compound `COc1ccccc1OCc1ccc(C(=O)NCc2cccnc2)o1`, the inhibition is 6.8% (inactive).

In the case of `Nc1ccc2oc(-c3cccc4ccccc34)nc2c1`, the inhibition was 45.3% (inactive).

Consider `O=C(O)CCCC(=O)Nc1ccccc1C(=O)N1CCOCC1`, for which the inhibition was -1.4% (inactive).

As for `CCNC1=C(Cl)C(=O)c2ccccc2C1=O`, the inhibition is 15.6% (inactive).

Turning to `CN1CCN(C(c2ccccn2)c2cc(Cl)c3cccnc3c2O)CC1` (configuration not stated), the inhibition is 43.8% (inactive).

For the compound `O/C(=C\c1ccc2ccccc2n1)c1ccc(O)cc1O`, the inhibition is -10.3% (inactive).

On to `Oc1ccc2ccccc2c1C=Nc1ccc(Cl)cn1`, for which the inhibition was 75.2% (active).

As for `CC12CC(NC(=O)N1c1cccc(C(=O)N3CCN(c4ccccn4)CC3)c1)c1ccccc1O2` (configuration not stated), the inhibition was -3.4% (inactive).

In the case of `COc1ccc(NC(=O)CSc2cc(C)ccc2C)cn1`, the inhibition was 10.5% (inactive).

Take `O=C(NCc1cccnc1)Nc1cccc(F)c1`: the inhibition was -2.6% (inactive).

Consider `CC(O)CNCc1ccc(-c2ccccc2)cc1` (configuration not stated), for which the inhibition was 0.1% (inactive).

`O=C(c1ccccc1)c1coc2c1C(=O)c1ccccc1C2=O`: the inhibition was 30.7% (inactive).

Consider `C=CCn1c(COc2ccccc2F)nnc1SCC(=O)NC(=O)NCc1ccco1`, for which the inhibition is -4% (inactive).

Take `Cc1oc(/N=C/c2ccc(Cl)cc2Cl)c(C#N)c1C`: the inhibition is -5.8% (inactive).

In the case of `Cc1ccc2nc(/C(C#N)=C\c3ccc(N4CCOCC4)o3)[nH]c2c1`, the inhibition was 59.9% (active).

In the case of `CCOc1cc(N2CCOCC2)c(OCC)cc1NC(=O)c1ccc(OC(C)C)cc1`, the inhibition was 19.1% (inactive).

On to `CC(=C/c1ccco1)/C=N/NC(=O)CSc1nnc(SCc2ccc(C)cc2)s1`, for which the inhibition was 49.4% (inactive).

`CC(C)(C)c1ccc(C(=O)NNc2cc(N3CCCCC3)nc(N3CCCCC3)n2)cc1`: the inhibition is 18.1% (inactive).

As for `COC(=O)c1c(NC(=O)CN2C(=O)c3ccccc3C2=O)sc(Cc2ccc3c(c2)OCO3)c1C`, the inhibition was 1.6% (inactive).

In the case of `CCNC(=S)N(Cc1ccco1)Cc1cc2cc3c(cc2[nH]c1=O)OCCO3`, the inhibition was 4.6% (inactive).

On to `CC(=O)c1cc2c(C)cc(=O)oc2cc1O`, for which the inhibition is 11.3% (inactive).

Regarding `Nc1nc(SCC(=O)Nc2cc(S(=O)(=O)N3CCOCC3)ccc2Cl)n[nH]1`, the inhibition was -10.9% (inactive).

As to `COc1cc(C2C3=C(Nc4ncnn42)c2ccccc2CC3)cc(OC)c1OC` (configuration not stated), the inhibition is 51.9% (active).

As for `O=C1c2ccccc2C(=O)c2c1ccc1c(=O)n(-c3ccccc3)[nH]c21`, the inhibition is 30.4% (inactive).
